According to ChEMBL document CHEMBL4513216, “Probing the Open Global Health Chemical Diversity Library for Multistage-Active Starting Points for Next-Generation Antimalarials” (ACS Infect Dis, 2020):
About 8,600 (12%) of roughly 69,000 compounds showed an effect of 50% or more. This is one part of a sample in which strong results are shown more often than they occur.

The compounds below were run on Plasmodium berghei (assay: Screen against P. berghei liver stage (PbLuc), transformed with Luciferase, at 10uM). Conditions: tested at 10 uM.
Type: functional, HepG2

Compound | INHIBITION [%]
CCCc1nn(Cc2csc(C(C)C)n2)c(=O)o1 | 29.4
Cc1nc2ccc(C(=O)N3CCC(COc4ccccn4)CC3)cc2[nH]1 | -6.73
Cc1cccnc1C(Cc1ccsc1)NCc1cnc(N(C)C)nc1 (stereo not given) | -2.495
Cc1nnc(C2CCN(c3ncccn3)CC2)o1 | 25.8
Cc1ccc(CN2CC[C@H]3C[C@H](c4nc(C5CC5)cs4)O[C@@H]3C2)o1 | 21.3
O=C(c1nnn(-c2ccc(F)cc2)n1)N(CCO)Cc1ccccc1 | -137
Cc1cc(C2CCN(C(=O)c3cnn(C)c3)CC2)ccn1 | -4.51
COCC1CN(S(=O)(=O)c2ccc(C)cc2)Cc2c1cnn2C (stereo not given) | 34.9
Cc1ccnc(C2CCN(C(=O)c3cnn(C)c3)CC2)n1 | 50.3
O=C(NCCN1CCOCC1)c1cnc(-c2ccccc2F)s1 | 41.6
Cc1cc(NC(=O)CCN2CCCC2Cn2cncn2)no1 (stereo not given) | 56.3
CCN(CC)S(=O)(=O)CC(=O)N1CCc2ccc(C)cc21 | 57.5
CC(=O)NCC(=O)N1CCC2(CC1)NC(=O)CC2c1cccnc1 (stereo not given) | 34.6
Cc1nc(CN2CCCC(NCc3cccc4ccccc34)C2)no1 (stereo not given) | -18.8
CN(CC(=O)N1CCCN(Cc2cscn2)CC1)c1cnccn1 | 13.9
COc1ccc(OCC(O)CN2CCN(c3nccs3)CC2)cc1 (stereo not given) | 8.9
COc1ccc(C2CNCCN2C(=O)c2nccc3ccccc23)cc1 (stereo not given) | 32.3
CCN(C)c1ncnc2c1CCN(C(=O)Cc1ccccn1)CC2 | 34.4
CN[C@@H](C)C(=O)N(Cc1cccc(C)c1)Cc1ccccc1OC | 34.1
Cc1ccc(N(CC(=O)N2CCCCC2)C(=O)C2COCCO2)cc1 (stereo not given) | 11.6
Oc1cc(CNCCN2CCCCC2)nc2c(F)cccc12 | 13.7
CC1CCN(C(=O)c2cccc(CN3CCOCC3)c2)CC1 | 8.41

Compound | INHIBITION [%]
Cc1cc(Oc2ccccc2)nc(C2CCCCN2)n1 (stereo not given) | 16.5
CN1CCN(C(=O)c2cn3ccsc3n2)[C@H]2CS(=O)(=O)C[C@H]21 | 38.5
Cc1cc(C2CCCN(Cc3cccnc3)C2)n[nH]1 (stereo not given) | 59.1
Nc1nc(N)c2c(n1)OC1(CCN(C(=O)CC3CCCNC3)CC1)C2 (stereo not given) | 27.1
c1cnc(N2CC3(CCN(Cc4cccnc4)C3)C2)nc1 | 13.7
CN(C)CCN(Cc1ccc(C(F)(F)F)cc1)C(=O)c1cc[nH]n1 | 63.3
COc1ncccc1NC(=O)N(Cc1ccccn1)C1CC1 | -47.6
CC(C)n1nc(CNc2ncccn2)c2c1CN(C)CC2 | -3.77
COc1ccccc1OC1(C(=O)O)CCN(c2nccnc2OC)CC1 | 3.03
Cc1ccc(C2CN(c3nnc(C(F)F)s3)CCO2)c(C)c1 (stereo not given) | 57.4
Cn1cc(CN2CC[C@H]3C[C@@H](c4nc(C5CC5)cs4)O[C@@H]3C2)cn1 | 47
COc1cc(N2CCC[C@]3(C(=O)O)CN(C(C)C)C[C@@H]3C2)ncn1 | 26.5
Cc1nc(CN(C)C(=O)c2cc(C)sc2NC(=O)C(C)(C)C)no1 | 18
c1nc(N2CCCCC2Cn2cncn2)c2sccc2n1 (stereo not given) | 6.65
O=C(c1cocn1)N1C[C@@H]2CN(Cc3ccco3)CCO[C@@H]2C1 | 63
COCc1ncn2c1CN(C(=O)c1ccco1)CC2 | 4.57
Cc1ncc(CN2CCCC2)c2cc(C(=O)c3ccc(Br)cc3)oc12 | 44.5
COCCN1C[C@@H]2CC[C@H]1CN(C(=O)c1ccc(Cl)cc1)C2 | 66.1
COc1ccnc(N2CCN(CC(O)CN3CCOCC3)CC2)n1 (stereo not given) | 4.52
Cc1ncnc(N2CCCN(c3nc4ccccc4s3)CC2)c1C | 89.6
CNC(=O)CC1CC2(CCN(CC3CC3)CC2)Oc2ccccc21 (stereo not given) | 44.5
Cc1cc(C)c(CCNC(=O)CN2CCCN(C(N)=O)CC2)c(C)c1 | 66.6

Compound | INHIBITION [%]
Cn1ccc(C(=O)NCc2ccc(N3CCCCC3)nc2)cc1=O | 46.2
CN1CC2(CCN(CCOCCO)CC2)CC(c2ccccc2)C1=O (stereo not given) | 73.4
COCc1nc(C2CC2)nn1-c1cc(Cl)ccc1OC | 51.1
Cc1[nH]ncc1C(C)NCc1ccc(F)cc1 (stereo not given) | 63.7
CCN1CC[C@@]2(C(=O)N(C)C)CCN(C(=O)Cc3ccccc3)CC[C@@H]12 | 11.2
CN1CCC(NC(=O)c2cc(Cl)cc(Br)c2O)C1=O (stereo not given) | 24.4
C1CCC(CN2Cc3nnn(CC4CC4)c3C(COCC3CC3)C2)C1 (stereo not given) | 63.3
O=C([C@@H]1CCO[C@@H]2CCN(Cc3ccco3)C[C@H]21)N1CCCCO1 | 29.8
NC(=O)c1ccc(CN2CCCC(N3CCCC3)C2)cc1 (stereo not given) | -3.95
CCNC(=O)c1nnn(Cc2ccccc2)c1OC | -19
CS(=O)(=O)CC(=O)N1C[C@H]2CCC[C@@]2(COCc2ccncc2)C1 | 31.2
CCNC(=O)N1CCC(NC(=O)NCCCc2cccc(F)c2)C1 (stereo not given) | 35
Cc1c[nH]nc1C1CN(c2cnccn2)CCO1 (stereo not given) | 24.05
Cc1c(C2SCC(=O)Nc3c2c(O)nn3C(C)C)cnn1C (stereo not given) | 13.1
CN(C)CC1CN(Cc2nc(-c3ccccn3)no2)CCO1 (stereo not given) | -11.4
Cc1nonc1NC(=O)C1SCCc2ccccc21 (stereo not given) | -92.8
c1cc(CN2CC[C@@H]3CN(c4cncnc4)C[C@@H]3C2)ccn1 | 27.6
Cc1cnn(CCNCc2nnc(-c3ccccc3)o2)c1 | 31.3
CN(CC(=O)Nc1cc(-c2cc(Cl)cc(Cl)c2)[nH]n1)S(C)(=O)=O | -51.9
COc1c(C)cnc(CN(C)C2CCOC3(CCOCC3)C2)c1C (stereo not given) | 43.6
CCC1(O)CCCN(c2nc(C(C)(C)C)nc3c2cnn3C)C1 (stereo not given) | 48
